Laboratory results as given in PubChem BioAssay.
Results filed as inconclusive are left out. Activity calls are given as the source filed them. Unless noted, no rule for the calls is given here.

Columns and labels:
[1] = compounds altering circadian rhythm period length – cell-based, LOPAC library, luminescence reporter (AID 2774); details: circadian reporter cells, at 7 µM, actives lie on both sides;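 also: values are relative to mean of DMSO wells on each plate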
[2] = compounds altering viability of human ES cells (AID 493140); details: human embryonic stem cell survival screen; stronger effect = higher value;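 also: cells exposed to compounds for four days before counting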
[3] = P. berghei load reduction in hepatocytes – cell-based, HepG2, luciferase luminescence, HepG2 viability, primary screen (AID 624349; in the data active = parasite load remaining mostly below about 12%, no sharp cut-off; inactive = mostly above about 10%;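 also: 100% = mean of DMSO negative control wells on the same plate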); details: P. berghei liver stage in HepG2, luciferase luminescence, concentration not given here; parasite load remaining: stronger effect = lower value; viability: measured here: HepG2 viability without parasites
[4] = tested on: Hepatitis C virus NS3 helicase; assay: blockers of NS3h binding to ssDNA – biochemical, fluorescence polarization, LOPAC1280 library, primary screen (AID 687035; in the data active = inhibition above about 37%); details: Purified HCV NS3 helicase, Cy5-dT15 ssDNA binding fluorescence polarization; stronger effect = higher value; concentration not given here
[5] = compounds altering Cy5-DNA-NS3h complex signal – biochemical, LOPAC1280, artefact control for HCV NS3 helicase inhibitor project (AID 687037); details: Cy5-DNA-NS3h complex fluorescence interference counterscreen
[6] = viability loss with induced miR-34 in A549 – imaging, A549 dox-inducible miR-34, nuclei and caspase counts, primary screen (AID 1347080;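 active = compounds whose cell count with miR-34 switched on is under 0.7 times the count with it off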); details: A549 miR-34 inducible, Hoechst nuclei count, 48 h
[7] = blockers of cellular phospholipid synthesis – cell-based, LOPAC library, screen 4, primary screen (AID 1347384); details: animal cells, phospholipid biosynthesis inhibition screen; at 10 µM
[8] = galactose survival enhancers in mitochondrial complex I cybrids – cell-based, galactose medium, ATP luminescence, primary screen (AID 1645843;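 active = z-score of at least 1.8 in each of two replicates, scored against plate mean and spread of sample wells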;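 also: positive z means more ATP and so rescue of galactose-driven cybrid death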); details: complex I mutant cybrid cells, 72 h, stronger effect = higher value
[9] = target: ATP-dependent translocase ABCB1 (Homo sapiens) (UniProt P08183); assay: P-glycoprotein substrate transport blockade – cell-based (AID 377; in the data active = fluorescence slope change above about 50%); details: MDR1-expressing cells, fluorescent substrate accumulation slope; stronger effect = higher value; concentration not given here
[10] = stronger effect = lower value, cell number ratio, induced over uninduced
[11] = measured here: relative caspase fold change +Dox/-Dox
[12] = measured here: total cells with miR-34 induction, stronger effect = lower value
[13] = measured here: total cells without miR-34 induction

ATP-dependent translocase ABCB1 (Homo sapiens), sequence (P08183 whole entry, looked up): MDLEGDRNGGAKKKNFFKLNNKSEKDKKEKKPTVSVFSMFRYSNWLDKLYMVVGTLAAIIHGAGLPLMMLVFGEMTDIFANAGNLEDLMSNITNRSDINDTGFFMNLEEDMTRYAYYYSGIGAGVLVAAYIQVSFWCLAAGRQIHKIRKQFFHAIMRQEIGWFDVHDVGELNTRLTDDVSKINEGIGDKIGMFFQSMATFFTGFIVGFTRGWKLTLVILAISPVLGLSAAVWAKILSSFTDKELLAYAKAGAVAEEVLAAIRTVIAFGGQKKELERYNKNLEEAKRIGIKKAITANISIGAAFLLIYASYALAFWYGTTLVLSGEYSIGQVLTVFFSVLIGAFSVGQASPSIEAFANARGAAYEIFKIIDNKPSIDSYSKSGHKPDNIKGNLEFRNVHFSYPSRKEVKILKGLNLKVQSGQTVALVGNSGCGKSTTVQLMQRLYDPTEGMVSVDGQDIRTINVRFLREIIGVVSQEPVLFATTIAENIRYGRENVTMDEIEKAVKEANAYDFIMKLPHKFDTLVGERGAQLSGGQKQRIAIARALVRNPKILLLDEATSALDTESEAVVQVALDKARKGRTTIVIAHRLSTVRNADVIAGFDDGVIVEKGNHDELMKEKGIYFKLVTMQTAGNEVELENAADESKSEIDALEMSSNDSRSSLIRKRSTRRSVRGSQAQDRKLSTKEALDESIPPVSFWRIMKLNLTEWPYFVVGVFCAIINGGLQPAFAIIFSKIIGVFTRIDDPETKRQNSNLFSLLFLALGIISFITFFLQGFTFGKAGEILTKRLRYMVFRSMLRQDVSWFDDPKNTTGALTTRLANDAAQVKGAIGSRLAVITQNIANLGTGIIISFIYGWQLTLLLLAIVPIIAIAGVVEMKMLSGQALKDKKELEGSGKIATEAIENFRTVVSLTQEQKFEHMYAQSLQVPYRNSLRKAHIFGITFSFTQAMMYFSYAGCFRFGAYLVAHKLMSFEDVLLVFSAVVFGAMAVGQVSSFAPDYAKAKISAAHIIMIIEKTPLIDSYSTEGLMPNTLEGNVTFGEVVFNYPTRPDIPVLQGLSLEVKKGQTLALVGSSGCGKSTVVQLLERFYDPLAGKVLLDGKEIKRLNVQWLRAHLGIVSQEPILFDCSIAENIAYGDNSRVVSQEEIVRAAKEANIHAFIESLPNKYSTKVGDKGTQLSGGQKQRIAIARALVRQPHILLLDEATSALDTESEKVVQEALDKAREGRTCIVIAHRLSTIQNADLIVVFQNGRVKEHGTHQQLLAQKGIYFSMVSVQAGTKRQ

Compound | period change [1] | survival [2] | parasite load remaining [3] | viability [3] | inhibition [4] | fluorescence ratio (interference) [5] | fold change [6, 10] | fold change [6, 11] | cell count [6, 12] | cell count [6, 13] | outcome [7] | z-score [8] | fluorescence slope change [9]
CNCCNS(=O)(=O)c1cccc2cnccc12 | 0.23 h (inactive) | 194 (active) | 51% (inactive) | 111% | -6% (inactive) | 0.9 (inactive) | 1.05 (inactive) | 1.37 | 10700 | 10200 | inactive | -0.89 (inactive) | 
CCCCCCC/C=C\CCCCCCCCC(=O)O | 0.02 h (inactive) |  |  |  | -4% (inactive) | 0.9 (inactive) | 1.08 (inactive) | 0.494 | 10900 | 10100 | inactive | 0.87 (inactive) | 
Brc1ccc([C@H]2CN3CCSC3=N2)cc1 | -0.16 h (inactive) | 79.5 (inactive) |  |  | 0% (inactive) | 0.9 (inactive) | 1.04 (inactive) | 1.3 | 9880 | 9490 | inactive | 0.145 (inactive) | 
S=C(Nc1ccccc1)Nc1nccs1 | 0.02 h (inactive) |  |  |  | -3% (inactive) | 1 (inactive) | 1.08 (inactive) | 0.629 | 6230 | 5760 | inactive | -1.19 (inactive) | 65.3% (active)
CCCCCCCCCC(=O)NC(CN1CCOCC1)[C@H](O)c1ccccc1 (some centres not stated) | 0.05 h (inactive) |  |  |  | 2% (inactive) | 1 (inactive) | 0.995 (inactive) | 1.18 | 7040 | 7080 | inactive | -1.16 (inactive) | 
CN1C2CC(OC(=O)[C@H](CO)c3ccccc3)CC1C1OC12 (some centres not stated) | 0.01 h (inactive) | 4.58 (inactive) |  |  | -4% (inactive) | 1 (inactive) | 0.96 (inactive) | 0.75 | 10100 | 10500 | inactive | 0.535 (inactive) | 
CC(=O)/C(C)=N/O | 0.15 h (inactive) |  |  |  |  |  | 0.97 (inactive) | 2.72 | 9060 | 9340 | inactive | 0.485 (inactive) | 
COc1cccc(OC)c1OCCNCC1CSc2ccccc2O1 (configuration not stated) | 0.065 h (inactive) |  |  |  | 0% (inactive) | 1 (inactive) | 1.03 (inactive) | 1.19 | 7530 | 7340 | inactive | -1.31 (inactive) | 
COCCOc1cc2nc[nH]c(=O)c2cc1OCCOC |  |  |  |  |  |  | 1.02 (inactive) | 1.39 | 10200 | 10100 | inactive | 1.01 (inactive) | 
COc1cc(OC)c(/C=C2/C(=O)Nc3ccccc32)c(OC)c1 | -0.54 h (inactive) |  | 35.9% (inactive) | 78.8% | -1% (inactive) | 1 (inactive) | 1.2 (inactive) | 0.628 | 2100 | 1750 | inactive | -1.29 (inactive) | 
NS(=O)(=O)c1ccc(-n2nc(C(F)(F)F)cc2-c2ccc(Cl)cc2)cc1 |  |  |  |  |  |  | 1.1 (inactive) | 0.617 | 7530 | 6870 | inactive | 2.57 (active) | 
Nc1ncnc2c1ncn2C1CCCC1 | 0.035 h (inactive) |  |  |  | -6% (inactive) | 0.9 (inactive) | 1.02 (inactive) | 2.13 | 10400 | 10200 | inactive | -0.07 (inactive) | 
CCCCCCCCCCCCCCCCCCN(CCCCCCCCCCCCCCCCCC)CCCN(CCO)CCO |  |  |  |  |  |  | 0.981 (inactive) | 1.42 | 10100 | 10300 | inactive | 0.39 (inactive) | 
O=C(Nc1cccc(C(=O)Nc2ccc(S(=O)(=O)O)c3cc(S(=O)(=O)O)cc(S(=O)(=O)O)c23)c1)Nc1cccc(C(=O)Nc2ccc(S(=O)(=O)O)c3cc(S(=O)(=O)O)cc(S(=O)(=O)O)c23)c1 | -0.03 h (inactive) |  |  |  | 91% (active) | 1.1 (inactive) | 1.05 (inactive) | 0.567 | 9650 | 9220 | inactive | 0.865 (inactive) | 
Nc1ccc(CCNc2ncnc3c2ncn3C2OC(CO)C(O)C2O)cc1 (configuration not stated) | 0.215 h (inactive) |  |  |  | -1% (inactive) | 1 (inactive) | 1.01 (inactive) | 1.75 | 10600 | 10500 | inactive | 0.795 (inactive) | 
Nc1ncnc2c1ncn2[C@@H]1O[C@H](COP(=O)(O)OP(=O)(O)OP(=O)(O)OP(=O)(O)OC[C@@H]2O[C@H](n3cnc4c(N)ncnc43)C(O)[C@@H]2O)[C@H](O)C1O (some centres not stated) | 0.05 h (inactive) |  |  |  | 3% (inactive) | 1 (inactive) | 0.899 (inactive) | 1.4 | 8750 | 9730 | inactive | 4.53 (active) | 
O=C(CCSCc1ccco1)NNC(=O)N1Cc2ccccc2Oc2ccc(Cl)cc21 |  |  |  |  |  |  | 0.969 (inactive) | 0.669 | 7850 | 8100 | inactive | 1.58 (inactive) | 
COc1cc(OC)cc(-c2cc3cnc(N)nc3nc2NC(=O)NC(C)(C)C)c1 |  |  |  |  |  |  | 1.04 (inactive) | 2.01 | 4510 | 4320 | inactive | 0.34 (inactive) | 
Nc1nc2c(nc(Br)n2C2OC3COP(=O)(O)O[C@@H]3C2O)c(=O)[nH]1 (some centres not stated) | -0.01 h (inactive) |  |  |  | -2% (inactive) | 1 (inactive) | 1.05 (inactive) | 1.74 | 10000 | 9530 | inactive | 0.555 (inactive) | 
